Results on five molecules are retold here after PubChem BioAssay.

The source made the active and inactive calls. Unless noted, the rule behind the calls is not given here.

Assay [1] can be described thus: compounds binding Alexa647 anti-His antibody – biochemical, small-molecule microarray, 635 nm fluorescence, artefact control for SMM control protein annotation, primary screen (AID 1128).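 Note: score merges feature fluorescence with signal-to-noise for each printed compound spot.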 The note with it: higher = more signal.
The subject of assay [2] is Human papillomavirus type 1a E7 protein (residues 1-88). The experiment in a line: HPV1a E7 small-molecule binders, primary screen, biochemical, small-molecule microarray, residues 1-88, 635 nm (AID 1129). The note with it: small-molecule microarray binding, fluorescence 635 nm; higher = more signal.
Assay [3] has as its target Focal adhesion kinase 1 (Homo sapiens) (UniProt Q05397). Briefly: PTK2 protein binding on printed compound slides – biochemical, small-molecule microarray, 635/667 nm fluorescence, BSA, DTT, primary screen (AID 1130).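 Note: composite of spot emission at 667 nm and signal to noise over triplicate slides.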 The note with it: 635 nm fluorescence, higher = more signal.
Assay [4] relates to Fibrinogen (Alexa647-labelled). Briefly: Alexa647-fibrinogen binding to printed small molecules – biochemical, small-molecule microarray, 635/667 nm fluorescence, artefact control for SMM control-protein annotation, profiling panel (AID 1131).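 Note: z-score merges 667 nm fluorescence with per-spot signal-to-noise over triplicate slides.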 The settings on record: fibrinogen-A647 binding fluorescence, higher = more signal.
For assay [5], the target named is Follistatin (Homo sapiens) (UniProt P19883). The experiment in a line: FST protein binding to printed compounds – biochemical, small-molecule microarray, 635/667 nm fluorescence, primary screen (AID 1132). The note with it: 635 nm fluorescence, higher = more signal.
The target of assay [6] is Fibroblast growth factor 2 (Homo sapiens) (UniProt P09038). The experiment in a line: basic fibroblast growth factor binding to printed compounds – biochemical, small-molecule microarray, 635/667 nm fluorescence, primary screen (AID 1133). The note with it: FGF2, fluorescence 635/667, higher = more signal.
A short description of assay [7]: JC-1 mitochondrial potential readout, lung cancer cells – cell-based, A549, JC-1 fluorescence, basal, 24 h, 100 nL, profiling panel (AID 1138).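 Note: A549 lung adenocarcinoma cells under basal conditions with no added stimulus; test concentration not given here.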 The note with it: higher = more signal.
Assay [8] relates to Lefty1. The experiment in a line: Lefty1 protein binding to printed compounds – biochemical, small-molecule microarray, 635/667 nm fluorescence, primary screen (AID 1139). The settings on record: fluorescence 635/667, higher = more signal.
Assay [9] concerns wheat germ agglutinin (Triticum aestivum), Alexa647-labelled. Briefly: Alexa647-WGA lectin binding to printed small molecules – biochemical, small-molecule microarray, 635/667 nm fluorescence, artefact control for SMM control-protein annotation, profiling panel (AID 1140).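 Note: score merges 667 nm feature emission with signal to noise over triplicate slides.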 The settings on record: WGA-A647 binding, 635 nm fluorescence, higher = more signal.
In assay [10] the target is Luciferin 4-monooxygenase (Photinus pyralis) (UniProt P08659). The experiment in a line: inhibition of purified Photinus pyralis luciferase – biochemical, luminescence, purified enzyme, 2006 set, primary screen (AID 1141).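 Note: cell-free assay with purified firefly luciferase at 100 ng per well in PBS; test concentration not given here.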 The note with it: purified firefly luciferase, SteadyGlo luminescence, 30 min; higher = more signal, called active from +8 up or from −8 down.
The test system of assay [11] is Wnt5a (protein binding on small-molecule microarray). The experiment in a line: small molecules binding Wnt5a protein – biophysical, small-molecule microarray, 635/667 nm fluorescence, primary screen (AID 1142).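 Note: fluorescence read at 667 nm with signal to noise per printed feature.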 The settings on record: 635 nm fluorescence, higher = more signal.
Assay [12] is described as follows: ATP-based viability of Huh7 replicon cells – cell-based, CellTiter-Glo luminescence, basal, 48 h, cytotoxicity control for HCV replication inhibitor project, primary screen (AID 1143).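 Note: Huh7 hepatoma cells carrying a hepatitis C replication reporter with no stimulus; test concentration not given here.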 The settings on record: higher = more signal, called active from +8 up or from −8 down.
The nature of assay [13]: Pseudomonas biofilm growth suppression – PAO1 strain, BacTiter-Glo luminescence, LB-PBS, primary screen (AID 1144). The note with it: P. aeruginosa PAO1 biofilm, 12 h, higher = more signal.
Assay [14] can be described thus: basal CRE-LacZ reporter activity in PC12 – cell-based, unstimulated, primary screen (AID 1145). The note with it: no forskolin, luminescence, 4.5 h, higher = more signal, called active from +8 up or from −8 down.
The nature of assay [15]: forskolin-driven CRE-LacZ activity in PC12 – cell-based, CRE-LacZ reporter, forskolin-stimulated, primary screen (AID 1146).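 Note: PC12 cells with 6xCRE LacZ reporter stimulated by forskolin 10 µM; beta-galactosidase reporter signal reflecting CREB driven transcription.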 The note with it: luminescence, 4.5 h, higher = more signal, called active from +8 up or from −8 down.
The target of assay [16] is Streptavidin (Streptomyces avidinii) (UniProt P22629). Briefly: compounds binding control protein streptavidin – biophysical, small-molecule microarray, 635/667 nm fluorescence, artefact control for SMM compound annotation, primary screen (AID 1147).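 Note: signal reflects streptavidin binding to arrayed compounds as a control protein.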 The note with it: higher = more signal.
Assay [17] is described as follows: probe aInhba binding on compound microarray – biochemical, small-molecule microarray, 635/667 nm fluorescence, primary screen (AID 1148).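 Note: score merges 667nm spot fluorescence with signal-to-noise for antibody binding to printed compounds.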 The settings on record: higher = more signal.
Assay [18] has as its target Torsin-1A (Homo sapiens) (UniProt O14656). The experiment in a line: TOR1A wild-type binding on microarray – cell lysate, small-molecule microarray, lysate, 635/667 nm, primary screen (AID 1149). The note with it: COS7 hTOR1A-WT lysate, 635 nm fluorescence, higher = more signal.
For assay [19] the target is unchanged. Briefly: torsin A mutant lysate binding on microarrays – cell lysate, small-molecule microarray, COS7 lysate, 635/667 nm fluorescence, primary screen (AID 1150).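 Note: score pools 667 nm emission and signal to noise measuring lysate protein binding.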 The note with it: COS7 hTOR1A mutant lysate, 635 nm fluorescence, higher = more signal.
The subject of assay [20] is Sonic hedgehog protein (Shh). The experiment in a line: Sonic hedgehog microarray binding compounds – biochemical, small-molecule microarray, 635/667 nm fluorescence, primary screen (AID 1151).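 Note: Shh protein binding to compounds spotted on small-molecule microarray slides; score combines spot fluorescence intensity with signal-to-noise across triplicate slides.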 The settings on record: 635 nm fluorescence, higher = more signal.

Sequence of Torsin-1A (Homo sapiens) (O14656 whole entry, looked up): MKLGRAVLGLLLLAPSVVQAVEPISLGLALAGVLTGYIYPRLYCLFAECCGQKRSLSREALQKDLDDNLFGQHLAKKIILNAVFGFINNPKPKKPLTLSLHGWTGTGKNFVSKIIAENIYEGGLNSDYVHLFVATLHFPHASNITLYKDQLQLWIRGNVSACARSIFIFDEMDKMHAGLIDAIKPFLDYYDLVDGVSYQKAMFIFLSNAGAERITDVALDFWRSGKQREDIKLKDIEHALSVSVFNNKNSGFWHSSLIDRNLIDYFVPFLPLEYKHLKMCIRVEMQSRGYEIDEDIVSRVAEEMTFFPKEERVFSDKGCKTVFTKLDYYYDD
Sequence of Focal adhesion kinase 1 (Homo sapiens) (Q05397 whole entry, looked up): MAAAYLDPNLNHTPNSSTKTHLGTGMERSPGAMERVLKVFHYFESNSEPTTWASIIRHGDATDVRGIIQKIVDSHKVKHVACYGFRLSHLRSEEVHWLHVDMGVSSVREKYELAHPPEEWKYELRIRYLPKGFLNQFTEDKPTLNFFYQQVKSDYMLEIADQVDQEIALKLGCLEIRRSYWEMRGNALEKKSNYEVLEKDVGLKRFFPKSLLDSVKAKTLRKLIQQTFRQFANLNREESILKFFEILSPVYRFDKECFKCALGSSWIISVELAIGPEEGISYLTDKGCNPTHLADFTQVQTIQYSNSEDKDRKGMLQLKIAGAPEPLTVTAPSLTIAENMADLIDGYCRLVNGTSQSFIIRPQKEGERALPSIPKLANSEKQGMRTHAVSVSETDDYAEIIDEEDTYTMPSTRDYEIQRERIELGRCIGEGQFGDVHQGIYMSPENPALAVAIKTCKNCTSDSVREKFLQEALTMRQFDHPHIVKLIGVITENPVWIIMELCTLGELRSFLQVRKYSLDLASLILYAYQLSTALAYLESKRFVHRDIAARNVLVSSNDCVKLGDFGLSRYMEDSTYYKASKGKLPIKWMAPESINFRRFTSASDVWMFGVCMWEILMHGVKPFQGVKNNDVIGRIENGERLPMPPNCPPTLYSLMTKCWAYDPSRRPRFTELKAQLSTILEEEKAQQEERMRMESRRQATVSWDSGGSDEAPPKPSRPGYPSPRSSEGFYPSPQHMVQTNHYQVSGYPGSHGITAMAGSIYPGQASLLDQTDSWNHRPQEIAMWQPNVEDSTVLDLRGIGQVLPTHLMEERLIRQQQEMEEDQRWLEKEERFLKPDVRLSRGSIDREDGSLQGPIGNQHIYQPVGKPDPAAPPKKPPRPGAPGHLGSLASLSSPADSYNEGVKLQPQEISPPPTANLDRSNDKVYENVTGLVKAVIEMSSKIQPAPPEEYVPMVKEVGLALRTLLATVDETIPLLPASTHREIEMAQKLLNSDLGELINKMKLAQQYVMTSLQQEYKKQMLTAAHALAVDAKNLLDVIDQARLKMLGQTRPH
Sequence of Fibroblast growth factor 2 (Homo sapiens) (P09038 whole entry, looked up): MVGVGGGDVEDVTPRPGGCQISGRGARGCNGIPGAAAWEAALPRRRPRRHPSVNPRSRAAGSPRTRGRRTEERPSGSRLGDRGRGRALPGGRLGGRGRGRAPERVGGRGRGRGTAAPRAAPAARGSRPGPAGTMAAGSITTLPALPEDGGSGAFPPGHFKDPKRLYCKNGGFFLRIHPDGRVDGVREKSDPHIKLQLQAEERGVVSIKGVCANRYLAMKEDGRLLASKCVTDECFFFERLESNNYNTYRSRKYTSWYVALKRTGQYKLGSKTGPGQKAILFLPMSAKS
Sequence of Streptavidin (Streptomyces avidinii) (P22629 whole entry, looked up): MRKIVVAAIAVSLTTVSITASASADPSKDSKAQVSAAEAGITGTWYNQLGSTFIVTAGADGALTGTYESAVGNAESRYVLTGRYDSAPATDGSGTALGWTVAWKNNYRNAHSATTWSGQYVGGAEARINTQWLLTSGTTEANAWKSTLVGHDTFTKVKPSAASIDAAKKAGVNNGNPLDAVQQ
Sequence of Luciferin 4-monooxygenase (Photinus pyralis) (P08659 whole entry, looked up): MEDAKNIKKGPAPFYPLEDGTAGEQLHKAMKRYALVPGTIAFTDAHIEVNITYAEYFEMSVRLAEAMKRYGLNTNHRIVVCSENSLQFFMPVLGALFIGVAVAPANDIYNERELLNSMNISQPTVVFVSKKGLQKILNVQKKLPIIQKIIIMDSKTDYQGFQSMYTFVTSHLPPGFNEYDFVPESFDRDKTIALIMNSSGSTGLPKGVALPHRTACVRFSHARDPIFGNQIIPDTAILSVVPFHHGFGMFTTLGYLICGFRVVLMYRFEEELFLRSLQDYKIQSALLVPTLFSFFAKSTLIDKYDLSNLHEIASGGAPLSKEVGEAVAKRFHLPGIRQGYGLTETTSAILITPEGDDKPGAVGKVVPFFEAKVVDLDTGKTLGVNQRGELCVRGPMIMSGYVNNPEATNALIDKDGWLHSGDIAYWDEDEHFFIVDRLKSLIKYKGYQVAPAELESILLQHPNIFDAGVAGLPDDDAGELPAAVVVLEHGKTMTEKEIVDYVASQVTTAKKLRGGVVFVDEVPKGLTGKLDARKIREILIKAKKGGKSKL
Sequence of Follistatin (Homo sapiens) (P19883 whole entry, looked up): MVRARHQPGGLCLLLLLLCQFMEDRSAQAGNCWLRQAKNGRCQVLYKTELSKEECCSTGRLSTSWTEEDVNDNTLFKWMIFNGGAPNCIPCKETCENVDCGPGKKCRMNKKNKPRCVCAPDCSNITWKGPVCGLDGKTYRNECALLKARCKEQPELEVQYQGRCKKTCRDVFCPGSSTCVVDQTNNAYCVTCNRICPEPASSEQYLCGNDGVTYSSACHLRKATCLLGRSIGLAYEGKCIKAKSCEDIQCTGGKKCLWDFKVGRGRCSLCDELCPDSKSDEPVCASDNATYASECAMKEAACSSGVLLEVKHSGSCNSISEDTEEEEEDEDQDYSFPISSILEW

As for `C=C(COC)/C(=C/C[C@H](OC(=O)c1ccncc1)c1ccc(CO)o1)c1cc(C(=O)OC)ccc1OC`, the composite z-score is 1.38 in assay [1]; 1.12 in assay [2]; -0.113 in assay [3]; -0.0921 in assay [4]; 1.22 in assay [5]; 1.32 in assay [6]. For the same molecule, the composite z-score in assay [8] was 1.14; in assay [9], 0.113; in [11], 0.868; in assay [16] it was -0.24; in assay [17], -0.003; in [18], 0.787. For the same molecule, the composite z-score in assay [19] came out at 0.366; in assay [20], 1.62. Moreover, the z-score was -0.713 in assay [7]; -0.448 (inactive) in [10]; -0.0528 (inactive) in assay [12]; -1.27 (inactive) in [13]; 0.0422 (inactive) in assay [14]; 0.877 (inactive) in assay [15].

On to `C[C@@H](c1ccccc1)N1C(=O)[C@H]2[C@H]3[C@H](O)C=CC(=O)[C@@H]3CC[C@H]2C1=O`, for which the composite z-score in assay [1] was 0.299; in assay [2], 0.492; in [3], -0.0464; in assay [4], 0.392; in assay [5], 0.503; in assay [6] it was 0.104. The composite z-score in assay [8] was 0.752; in [9], 0.204; in assay [11], -0.143; in [16] it was 0.831; in assay [17], 0.0422; in assay [18], 0.445. The composite z-score in assay [19] came out at 0.0746; in assay [20], 0.593. In addition, the z-score in assay [7] is 0.107; in [10], -0.62 (inactive); in assay [12], -1.8 (inactive); in assay [13], 0.715 (inactive); in [14], 0.247 (inactive); in assay [15] it was -0.323 (inactive).

Turning to `COC(=O)[C@@]1(Cc2ccc(F)cc2)[C@H]2c3cc(C(=O)N(C)C)n(Cc4ccc(OC)c(OC)c4)c3C[C@H]2CN1C(=O)c1ccccc1`, the composite z-score in assay [1] is 0.835; in [2], -0.267; in assay [3] it was 1.71; in [4], 0.661; in assay [5] it was -0.405; in assay [6], -0.346. For the same molecule, the composite z-score is -0.614 in [8]; 0.63 in assay [9]; 0.702 in assay [11]; 0.319 in [16]; 0.351 in assay [17]; 0.0209 in [18]. Besides, the composite z-score in assay [19] is 0.1; in assay [20], -0.715. In addition, the z-score in [7] was 0.362; in assay [10], 1.22 (inactive); in assay [12], -3.26 (inactive); in assay [13] it was -0.642 (inactive); in assay [14], 0.194 (inactive); in assay [15], 0.426 (inactive).

Turning to `O=C1[C@H]2[C@H]3[C@H](O)[C@H](O)CC(=NOCc4ccccc4)[C@H]3CC[C@H]2C(=O)N1c1ccc(F)cc1F`, the composite z-score in assay [1] was 0.492; in [2], -0.0368; in assay [3], 0.145; in assay [4], -0.898; in assay [5], -0.273; in assay [6], 0.0342. Further, the composite z-score in assay [8] is -0.0947; in [9], 0.146; in [11] it was -0.0542; in assay [16], -0.899; in assay [17] it was -0.536; in assay [18] it was -0.0184. In addition, the composite z-score was -0.013 in assay [19] and -0.311 in assay [20]. Also, the z-score in assay [7] is -0.206; in assay [10], 0.522 (inactive); in [12], -0.627 (inactive); in assay [13] it was -0.665 (inactive); in [14], -0.926 (inactive); in assay [15], -0.14 (inactive).

As to `CCCCC(=C=CC[C@H](O)c1ccccc1OCCO)C[C@H](O)COCc1ccccc1`, the composite z-score in assay [1] is -1.29; in assay [2], -0.138; in [3], 0.329; in assay [4] it was -0.256; in assay [5] it was 0.103; in assay [6], 0.189. The composite z-score was -0.0107 in assay [8]; -0.142 in [9]; -0.0702 in assay [11]; 0.395 in assay [16]; -0.0523 in assay [17]; 1.08 in assay [18]. Further, the composite z-score came to 0.259 in assay [19] and 0.0668 in [20]. Further, the z-score in [7] is 0.544; in assay [10] it was -0.676 (inactive); in [12] it was -1.41 (inactive); in assay [13] it was 1.44 (inactive); in assay [14], 3.27 (inactive); in assay [15], 0.571 (inactive).
